Laboratory results published in the OligoGym collection.

The sequences below were run against LHFPL4 (assay: pooled miR-30 sensor sort-seq; sequence = guide strand). Conditions: shRNA.
Note: reference of the scale not given here.

| Sequence | sensor-assay potency score (higher = more potent) |
| --- | --- |
| AGATCTTGTAGACCGTAGCCGT | -1.61 |
| TTCCGCATGTAGTGCTCGTGGT | -0.829 |
| TAGTGCTCGTGGTAGAGCTTGG | -0.315 |
| TTGTAGACCGTAGCCGTGTTGC | -0.989 |

What follows are sequences tested against LHFPL5 in the same assay as above. Conditions: shRNA.

| Sequence | sensor-assay potency score (higher = more potent) |
| --- | --- |
| TAGTGTTATAATAAAAGGCTTC | -0.225 |
| TTGTCTCAGGAGACTGTCCAGT | -0.336 |
| TTGAACATAAGTAACACATTTC | -0.364 |
| TATAACAAATTACTTGAACATA | -1.51 |
| TTGCAGATGAAGAACAGGCTGA | 0.379 |
| TTCTGGTTGAGTCAGTGTGGGC | -1.68 |
| TACAGTAGGAGGTCTTGTCTCA | -0.0507 |
| TAGACTGTGGCCGTGTTGCAGA | -0.721 |
| AACATAAGTAACACATTTCTGA | -0.109 |
| TAACACATTTCTGAAGCTGGTA | 0.181 |
| TAGTTGGTATGGTAGATCTTGG | -1.03 |
| TTGACGCTGTCGCCGATCCAGT | -1.35 |

These sequences were tested against LHX3 in the same assay as above. Conditions: shRNA.

| Sequence | sensor-assay potency score (higher = more potent) |
| --- | --- |
| TGCACTTGAGACACTTGCTGTG | -0.126 |
| TTGCAGTAAACGCTCTCCCCTC | -0.865 |
| TTGAAGTCTTGGAAAGAGCTGA | 0.479 |
| TTTGACTTACACACAGGCCAGC | -0.684 |
| TAGGTCAGAACTGGGTCCGTTC | -0.902 |
| TTGGCAACAGACATCTGTGGGT | 0.209 |
| TTTGGCAACAGACATCTGTGGG | -0.246 |
| TTGAGACACTTGCTGTGCCAGT | -0.489 |
| TTTCATGTCTAGAAATAGCAGC | 0.283 |
| TTGAAAAAGTCGTCCTTGCAGT | -0.456 |
| TTGTCCGACTTGGAGCCGCCGC | -1.19 |
| ATGAGGTAGAACTCGTCGCCCG | -1.34 |

What follows are sequences tested against LHX9 in the same assay as above. Conditions: shRNA.

| Sequence | sensor-assay potency score (higher = more potent) |
| --- | --- |
| TTGAGGTCCTTGGCATCCGGGT | -1.42 |
| TTTCATGGTCCGGAGCTGGTGA | -0.253 |
| TTAAAGTGGTCGCAGTGCCGGG | -1.18 |
| TGTCACTACAGTGATAGTGGGA | 0.281 |
| TACAGTGATAGTGGGATTGGTC | -0.245 |
| TTCCTTCTGAATTTGGCTCGTG | 0.209 |
| TTTCTGGGCAAGCTGCTTGAGG | -0.927 |
| TTCTGAATTTGGCTCGTGCGTT | -1.08 |
| TAGTTTGTGAGGGGCTTCCGGA | -1.17 |
| TTACATTCACAGCACTTCAGGC | -0.155 |
| TGCGTTTTGGAACCAAACCTGC | -1.08 |
| TAAAGTGGTCGCAGTGCCGGGT | -0.418 |
